Measurements taken from PubChem BioAssay AID602399 (Sanford-Burnham Center for Chemical Genomics, 2012).
Hit rate of the full screen: of about 360,000 compounds, about 2,800 (0.78%) were called active. Rule as the data show it: active = inhibition above about 26%; inactive = the rest. This excerpt belongs to a sample that is enriched for actives.

What follows are compounds tested on Nicotinate-nucleotide adenylyltransferase NadD (Staphylococcus aureus N315) (assay: S. aureus NadD enzyme activity blockers – biochemical, colorimetric, uHTS, primary screen (AID 602399)). Settings: purified NadD enzyme, colorimetric absorbance read-out; at 20 µM; hits give high values.

**Q.** How did the inhibition turn out when `Cc1cccc(-c2oc3ccc(-c4ccc5c(c4)OCO5)cc3c2C#Cc2cncn2C)c1` was run?
**A.** 26.9% (inactive)

**Q.** `CCCCc1ccc(NC(=S)N2CCCC(CO)C2)cc1` (stereo not drawn) was tested. Which inhibition did it give?
**A.** -0.962% (inactive)

**Q.** `Cc1noc(/C=C/c2ccco2)c1S(=O)(=O)N1CCC(C(=O)N2CCc3ccccc32)CC1` was tested. Which inhibition did it give?
**A.** 31.6% (active)

**Q.** For `CCCc1cc(=O)[nH]c(SCC(=O)Nc2sc3c(c2C#N)CCCC3)n1`, which inhibition is on record?
**A.** 0.874% (inactive)

**Q.** How did the inhibition turn out when `NC(=O)NC(=O)CSc1nc2cc([N+](=O)[O-])ccc2n1-c1cccc(C(F)(F)F)c1` was run?
**A.** 17.8% (inactive)

**Q.** Which inhibition does the source give for `O=C1CSC(=S)N1/N=C/c1ccc(O)c([N+](=O)[O-])c1` here?
**A.** 5.51% (inactive)

**Q.** Which inhibition does the source give for `Cc1cc(O)c(C(=O)/C=C/c2c(F)c(F)c(F)c(F)c2F)c(=O)o1` here?
**A.** 30% (active)

**Q.** For `COc1cc(NS(=O)(=O)c2ccc(NC(=S)NC(=O)c3ccc(Br)cc3)cc2)ncn1`, which inhibition is on record?
**A.** 16.5% (inactive)

**Q.** How did the inhibition turn out when `Cc1ccc(-c2ccc(/C=C(\C#N)C(N)=S)o2)c([N+](=O)[O-])c1` was run?
**A.** -3.57% (inactive)

**Q.** For `CCOc1ccc(-c2cn(S(=O)(=O)c3cccc4nsnc34)nc2N)cc1`, which inhibition is on record?
**A.** -0.18% (inactive)

**Q.** For `O=c1c(-c2ccccc2)cnc2n1CCS2`, which inhibition is on record?
**A.** -3.39% (inactive)

**Q.** With `N#Cc1cc([N+](=O)[O-])ccc1Oc1cccc(/C=N/NC(=O)c2ccc(Cl)cc2)c1` as the compound, how does the inhibition read?
**A.** 19.4% (inactive)

**Q.** With `COc1cc(C2c3cc4c(cc3C(O)C3COC(=O)C23)OCO4)cc(OC)c1OC` (stereo not drawn) as the compound, how does the inhibition read?
**A.** 0.207% (inactive)

**Q.** Which inhibition does the source give for `COC(=O)c1ccc(/C=N/N2C(C)CCCC2C)cc1` (stereo not drawn) here?
**A.** -8.27% (inactive)

**Q.** How did the inhibition turn out when `CC(NC(=O)C(=O)N/N=C/c1ccc(Cl)cc1)c1ccccc1` (stereo not drawn) was run?
**A.** -0.376% (inactive)

**Q.** With `CCn1cc(C(=O)NCC2CCCO2)c(=O)c2cc(S(=O)(=O)N3CCCCC3)ccc21` (stereo not drawn) as the compound, how does the inhibition read?
**A.** 8.79% (inactive)

**Q.** For `N#Cc1ccc(CSc2ncccn2)cc1`, which inhibition is on record?
**A.** -1.45% (inactive)

**Q.** How did the inhibition turn out when `Cc1ccc(C(=O)NN(CCC#N)C2=NS(=O)(=O)c3ccccc32)cc1` was run?
**A.** 2.03% (inactive)

**Q.** Which inhibition does the source give for `CC1CN(S(=O)(=O)c2ccc(C(=O)NN3CCN(C)CC3)cc2)CC(C)O1` (stereo not drawn) here?
**A.** -3.52% (inactive)

**Q.** With `O=C(Nc1ccc(NC(=O)c2cccs2)cc1)c1ccc2ccccc2c1` as the compound, how does the inhibition read?
**A.** 34.4% (active)

**Q.** How did the inhibition turn out when `O=C(COC(=O)c1ccc(Cl)nc1)NCc1ccc2c(c1)OCO2` was run?
**A.** 0.8% (inactive)

**Q.** With `Cc1cc(CNCc2c(C(=O)N(C)Cc3ccccc3)nc3ccccn23)nn1C` as the compound, how does the inhibition read?
**A.** -2.9% (inactive)

**Q.** How did the inhibition turn out when `CC1=C(C)CC2C(=O)N(c3cccc4ccccc34)C(=O)C2C1` (stereo not drawn) was run?
**A.** -0.224% (inactive)

**Q.** `C(=C\c1ccccc1)/CSc1nnc(-c2cccnc2)n1Cc1ccco1` was tested. Which inhibition did it give?
**A.** 14.6% (inactive)

**Q.** For `CCC(C)Cn1c(O)cc2nn(-c3nc4ccccc4s3)c(=O)c-2c1C` (stereo not drawn), which inhibition is on record?
**A.** 81.3% (active)

**Q.** How did the inhibition turn out when `O=C(CSc1ccccc1)Nc1cc(Cl)ccc1Oc1ccccc1` was run?
**A.** 6.26% (inactive)

**Q.** For `COC(=O)c1ccc2nc(-c3cccc(Br)c3)c(Cc3ccc(OC)cc3C)n2c1`, which inhibition is on record?
**A.** 20.8% (inactive)

**Q.** With `C[C@H]1COC(=O)[C@H](CC(=O)OC(C)(C)C)C/C=C\C[C@@H](CC(=O)N[C@H](CO)Cc2ccccc2)C(=O)N1` as the compound, how does the inhibition read?
**A.** -1.24% (inactive)

**Q.** How did the inhibition turn out when `C[C@@H]1CN([C@H](C)CO)C(=O)CCCn2nncc2CO[C@@H]1CN(C)S(=O)(=O)c1cccc(C#N)c1` was run?
**A.** 4.94% (inactive)

**Q.** How did the inhibition turn out when `C/C(=N\NC(=O)c1cc(-c2ccc(O)cc2)nc2ccccc12)c1cccnc1` was run?
**A.** 5.99% (inactive)

**Q.** For `CCNC(=O)Nc1ccc(S(=O)(=O)Nc2cnc(C)nc2C)cc1`, which inhibition is on record?
**A.** 4.03% (inactive)

**Q.** For `CCOc1ccc(-c2n[nH]c(=S)n2/N=C/c2cc3c(cc2[N+](=O)[O-])OCO3)cc1`, which inhibition is on record?
**A.** 33.3% (active)

**Q.** Which inhibition does the source give for `Nc1[nH]c(=S)nc2nc(-c3ccccc3)c(-c3ccccc3)nc12` here?
**A.** 31.3% (active)

**Q.** Which inhibition does the source give for `COCCNC(=O)/C(C#N)=C/c1cccc(OCc2ccccc2)c1` here?
**A.** -8.65% (inactive)

**Q.** Which inhibition does the source give for `CC(C#N)(NC(=O)CN1CCN(S(=O)(=O)c2cc(C(F)(F)F)ccc2Cl)CC1)C1CC1` (stereo not drawn) here?
**A.** -1.47% (inactive)

**Q.** Which inhibition does the source give for `O=C(CCc1ccccc1)NNc1ccc(F)cc1` here?
**A.** -2.34% (inactive)

**Q.** For `Cc1noc(C)c1NC(=O)Nc1ccc2c(c1)C(=O)N([C@H](C)CO)C[C@H](C)[C@@H](CN(C)C(=O)Nc1ccc(C(F)(F)F)cc1)O2`, which inhibition is on record?
**A.** 3.74% (inactive)

**Q.** For `COc1cc(C)c(C(C)C)cc1S(=O)(=O)n1ccnc1`, which inhibition is on record?
**A.** -1.45% (inactive)

**Q.** How did the inhibition turn out when `Cc1cc(C)c(S(=O)(=O)NN=C2c3ccccc3[C@H]3Cc4csc[n+]4[C@@H]23)c(C)c1` was run?
**A.** 44% (active)

**Q.** `COc1ccc(C(NC(=O)C2CCN(CCCc3ccccc3)CC2)c2cccs2)cc1` (stereo not drawn) was tested. Which inhibition did it give?
**A.** 0.814% (inactive)

**Q.** With `CCCCCCC(=O)Nc1nc(C)c(-c2csc(Nc3cc(Cl)ccc3OC)n2)s1` as the compound, how does the inhibition read?
**A.** 33% (active)

**Q.** How did the inhibition turn out when `CCOc1ccc2nc(C(=O)N3CCCC(C)C3)sc2c1` (stereo not drawn) was run?
**A.** -8.67% (inactive)

**Q.** For `Cc1ccc(C(=O)Nc2c(C#N)c(C)c(C)n2Cc2ccccc2)cc1`, which inhibition is on record?
**A.** -7.87% (inactive)

**Q.** `COc1ccc(CC(=O)Nc2c3c(nn2-c2cccc(Cl)c2)CS(=O)C3)cc1` (stereo not drawn) was tested. Which inhibition did it give?
**A.** 5.19% (inactive)

**Q.** With `CNC(=S)NNC(=O)c1oc2nc(-c3ccccc3)cc(-c3ccco3)c2c1N` as the compound, how does the inhibition read?
**A.** 11.9% (inactive)

**Q.** Which inhibition does the source give for `CCCCN(C(=O)c1ccc(S(=O)(=O)N2CCOCC2)cc1)C1CCS(=O)(=O)C1` (stereo not drawn) here?
**A.** -1.78% (inactive)

**Q.** With `CCOc1ccc2nc(N3CCCN(C(=O)Nc4ccccc4C)CC3)c(C#N)cc2c1` as the compound, how does the inhibition read?
**A.** 36.8% (active)

**Q.** How did the inhibition turn out when `O=C(NC(Nc1nc2ccc([N+](=O)[O-])cc2s1)(C(F)(F)F)C(F)(F)F)c1ccccc1` was run?
**A.** -2.21% (inactive)
